High-throughput results: PubChem BioAssay, National Center for Advancing Translational Sciences (NCATS)
Rab9 promoter act: activators of Rab9 promoter; AID 485297; Huh7 Rab9 promoter-luciferase reporter, luminescence, 24 h; 2.8% of 320,000 active; Potency, µM (highest dose often 9.22 µM), most hits filed as activators; also: nearly all actives have a fitted effect of over 60% in size
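Cells were plated at 1500 per well in reduced-serum medium with 10% FBS and left 2 h. Compound in DMSO was then added for 24 h at 37 °C. Reporter signal was read by luminescence after 10 min with luciferase detection reagent.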
ELG1 genotox: inducers of genotoxicity in HEK293T ELG1-luciferase cells; HEK293T ELG1-luciferase reporter, luminescence, 16 h; 1.3% of 330,000 active; Potency, µM (doses to about 46 µM), most hits filed as activators; also: nearly all actives have a fitted effect of over 60% in size
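ELG1-luciferase HEK293T cells, 2,000/well; compound pinned in; 16 hr, 37 °C, 5% CO2; ONE-Glo, 30 min RT; luminescence on CCD imager.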
SMN2 splice enh: SMN2 splice variant enhancement | AID 1458 | HEK293 SMN2-luciferase splicing reporter, luminescence, 30-36 h | Potency, µM (doses to about 46.1 µM), hits mostly activators | 2.8% of 210,000 active; also: nearly all actives have a fitted effect of over 55% in size
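HEK293 cells carry an SMN2 minigene-luciferase reporter in which exon 7 inclusion puts luciferase in frame. Cells were seeded at 2000 cells/well, attached for 10-12 hours, then exposed to compounds for 30-36 hours at 37C before ONE-Glo luminescence.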
ELG1 DNA repair: ELG1-dependent DNA repair inhibition. HEK293T ELG1-luciferase reporter, luminescence, 16 h; DNA damage induced by 5-fluorouridine. Potency, µM (titrated, usually from 46.1 µM), most hits filed as inhibitors. 2.3% of 330,000 active. AID 504467; also: nearly all actives have a fitted effect of over 55% in size
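Reporter activity after DNA damage by 5-fluorouridine is monitored. Compound-treated cells incubate 16 hr at 37 °C, then ONE-Glo is added for 30 min before luminescence reading.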
FLuc modulator: firefly luciferase modulation, counter-screen for miR-21 project | P08659 | purified FLuc, Km substrates, luminescence inhibition | Potency, µM (doses to about 57.5 µM), most hits filed as inhibitors | 6.9% of 360,000 active; also: nearly all actives have a fitted effect of over 55% in size
Target sequence (P08659 whole entry, looked up): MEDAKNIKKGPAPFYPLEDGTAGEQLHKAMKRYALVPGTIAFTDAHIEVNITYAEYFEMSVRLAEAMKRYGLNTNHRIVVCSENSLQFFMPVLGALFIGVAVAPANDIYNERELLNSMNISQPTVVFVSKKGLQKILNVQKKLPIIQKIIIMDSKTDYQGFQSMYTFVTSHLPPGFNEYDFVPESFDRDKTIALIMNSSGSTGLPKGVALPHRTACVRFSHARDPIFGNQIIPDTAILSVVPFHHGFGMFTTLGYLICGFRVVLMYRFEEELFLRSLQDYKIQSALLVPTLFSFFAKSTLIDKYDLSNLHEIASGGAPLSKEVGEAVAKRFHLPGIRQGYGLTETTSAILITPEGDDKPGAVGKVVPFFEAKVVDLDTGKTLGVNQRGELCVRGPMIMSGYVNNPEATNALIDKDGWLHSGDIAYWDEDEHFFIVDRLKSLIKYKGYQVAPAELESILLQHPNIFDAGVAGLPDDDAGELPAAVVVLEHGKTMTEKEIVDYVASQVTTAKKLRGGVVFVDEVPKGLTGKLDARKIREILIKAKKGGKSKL
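Purified P. pyralis luciferase, 10 nM final, with Km-level 10 uM D-luciferin and 10 uM ATP in 50 mM Tris acetate pH 7.5, 10 mM Mg acetate, 0.01% Tween-20, 0.05% BSA; 6-point qHTS titration about 60 µM downward; luminescence read.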
NPC1 promoter act: activates the NPC1 promoter; Huh7 NPC1 promoter luciferase reporter, 24 h; Potency, µM (series often up to 9.22 µM), hits mostly activators; 2.4% of 320,000 active; AID 485313; also: nearly all actives have a fitted effect of over 60% in size
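Readout is luciferase luminescence, reflecting NPC1 promoter activation in stably transfected Huh7 cells after 24 h compound exposure at 37 °C in reduced-serum medium with 10% FBS.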
Numbers stand for hits; – = inactive; ? = inconclusive; · = no result given; [ ] = dose if it differs, or a comment. Compounds with a hit are over-represented: about 9.2% of the library has one in this group of screens. Calls follow the shape of the dose curve; as a rule, active = well fitted curve in the direction sought with a large enough effect; inconclusive = small, poorly fitted or top-dose-only effect, or another doubt; inactive = no such curve, though single readings can be large; an effect the other way counts as inactive or inconclusive.

SMILES | Rab9 promoter act | ELG1 genotox | SMN2 splice enh | ELG1 DNA repair | FLuc modulator | NPC1 promoter act
O=C(CN1C(=O)COc2ccccc21)NCCc1ccc(Cl)cc1 | · | · | · | · | – | ·
COc1ccc(CNC(=O)CN2CCN(S(=O)(=O)c3c(C)c(C)cc(C)c3C)CC2)cc1OC | · | – | · | 7.3µM | · | ·
COc1ccc2c(c1)c(=O)c(S(=O)(=O)c1ccc(C)c(C)c1)cn2CC(=O)Nc1ccccc1 | · | · | – | · | – | ·
COc1ccccc1S(=O)(=O)Cc1ccc(C(=O)N2CCN(c3ccc(C)cc3)C(C)C2)o1 (configuration not stated) | – | – | – | 21µM | – | –
CC(=O)c1cccc(S(=O)(=O)NCCCN2CCOCC2)c1 | – | – | · | – | – | –
CC(=O)c1ccc(OC(=O)c2cccs2)cc1 | – | – | – | – | 12µM | –
CCCc1cc(=O)oc2cc(C)cc(OCC(=O)Nc3ccc(CN4CCOCC4)cc3)c12 | – | – | · | 15µM | – | –
CCCNC(=O)C1CCN(c2ccc(S(=O)(=O)N3CCOCC3)cc2Cl)CC1 | – | – | – | ? | – | –
CCc1ccc2ncc3c(-c4ccccc4)nn(-c4ccccc4)c3c2c1 | · | · | – | · | – | ·
Cc1[nH]nc(N=CC2=C(O)CC(c3ccco3)CC2=O)c1-c1ccc(Cl)cc1 (configuration not stated) | – | – | – | ? | – | –
C(=N\N1CCN(Cc2cccc3ccccc23)CC1)/c1ccco1 | – | – | – | – | ? | –
CCOC(=O)Cc1nn(CC)c(=O)c2ccccc12 | – | – | · | – | – | –
COc1ccccc1CNc1cc(C)nc2nc(-c3ccc(C)cc3)nn12 | · | · | · | · | 6µM | ·
Cc1ccc(NS(=O)(=O)c2ccc(C(=O)N3CCN(c4ncccn4)CC3)cc2)cc1 | – | – | – | 5.8µM | – | –
CC(C)OC(=O)CSc1nnnn1-c1ccc2c(c1)OCCO2 | ? | – | – | ? | 16.9µM | –
COCC(C)n1c(C)cc(C(=O)CSc2ccc(NC(C)=O)cc2)c1C (configuration not stated) | ? | 7.9µM | – | ? | – | ?
O=C(/C=C/c1ccc(OC(F)F)cc1)Nc1cccc(S(=O)(=O)NC2=NCCCCC2)c1 | – | – | · | ? | 1.3µM | –
Cc1cc(NCCCN2CCOCC2)n2ncc(-c3ccccc3)c2n1 | 0.71µM | 9.2µM | 16µM | ? | 7.6µM | 1µM
CN1C=C/C(=C\c2cc[n+](C)c3ccccc23)c2ccccc21 | – | – | – | ? | 16.9µM | –
Cn1c(CN2CCOCC2)nc2cc(NC(=O)c3ccc(F)cc3)ccc21 | – | – | · | ? | –[2.3 µM] | –
O=C(Nc1nnc(-c2cccnc2)o1)c1cccc(Cl)c1 | – | – | – | 16µM | ? | –
CCOc1ccc(NC(=O)c2nnn(CC(=O)Nc3ccccc3OC)c2N)cc1 | – | – | – | ? | 2.7µM | –
CCCc1cc(C(=O)NCc2cccnc2)no1 | – | – | – | ? | – | –
OCC[C@@H]1C[C@H](O)[C@@H](O)[C@@]2(CCCc3ccccc3O2)O1 | – | – | · | – | – | –
Cc1ccc(S(=O)(=O)N2CCOCC2)cc1N/N=C(\C#N)c1nc2ccccc2[nH]1 | – | – | · | 8.2µM | – | –
SMILES | Rab9 promoter act | ELG1 genotox | SMN2 splice enh | ELG1 DNA repair | FLuc modulator | NPC1 promoter act
CC(C)C(=O)Nc1cccc(C(=O)Nc2nnc(C(C)C)s2)c1 | 1.4µM | ? | 11µM | ? | ? | 2.8µM
O=C(Sc1ccccc1)c1cccc(Cn2cc(C(F)(F)F)ccc2=O)c1 | – | – | · | – | – | –
CC(C)(C)C(=O)Nc1nnc(SCc2ccc(F)cc2)s1 | – | ? | – | ? | ? | –
CCc1ccc(/C=C2/Sc3ccccc3N(CC(=O)NCC3CCCO3)C2=O)cc1 (configuration not stated) | – | – | · | 13µM | 19µM | –
CCOC(=O)Nc1ccc2c(C)cc(=O)oc2c1 | ? | 18µM | 14µM | ? | 15µM | ?
CC(C)(C)C(=O)CSc1nc2ncc(Br)cc2[nH]1 | – | – | · | – | 19µM | –
COc1ccc(C(=O)Cn2c(Cl)nc3c2c(=O)n(C)c(=O)n3C)cc1 | – | – | · | 16µM | – | –
COc1ccc(OC)c2c1sc(=NC(=O)c1ccco1)n2C | – | ? | – | – | – | –
CCCCn1nc(C(=O)Nc2ccc3c(c2)OCO3)c2ccccc2c1=O | · | – | · | ? | · | ·
CCn1cnc2c1c(=O)n(CC(=O)Nc1ccc(C(N)=O)cc1)c(=O)n2Cc1ccccc1 | – | – | · | 6.5µM | – | –
CCC(=O)N1CCc2cc(S(=O)(=O)NCCC(=O)NCc3ccc(OC)cc3)ccc21 | · | · | – | · | – | ·
CC(=O)c1ccc(NC(=O)c2noc3c2CCCCC3)cc1 | 2µM | 2.9µM | 8.9µM | ? | 7.6µM | 1.1µM
O=C(/C=C/c1cccc([N+](=O)[O-])c1)Nc1cccc(NC(=O)c2cccs2)c1 | – | – | – | 18µM | ? | –
Fc1ccc(C2=CC(c3ccco3)n3ncnc3N2)cc1 (configuration not stated) | – | – | – | – | – | –
N#C/C(=C\N1CCOCC1)C(N)=O | – | – | · | – | – | –
COc1ccc2cc(/C=C/C(=O)c3ccco3)c(Cl)nc2c1 | ? | ? | – | ? | ? | ?
Cc1ccc(S(=O)(=O)NC(CC(=O)NCC2CCCO2)c2ccccc2)cc1 (configuration not stated) | – | – | – | – | – | –
CCC(=O)Nc1ccc2c(c1)nc(CCNC(=O)c1ccco1)n2C | – | – | · | – | – | –
Cc1cccc(N2CCN(C(=O)CCS(=O)(=O)c3ccc(Br)cc3)CC2C)c1 (configuration not stated) | – | – | – | ? | – | –
Cc1ccc(C(C)C)c(OCC(=O)Nc2ccc3c(c2)nc(CCNC(=O)c2ccco2)n3C)c1 | · | · | – | · | – | ·
O=C(c1cnn(C(=O)COc2ccccc2F)c1)c1cc(F)ccc1O | – | – | · | – | – | –
COc1ccc(/C=N/Nc2nc(N3CCCC3)nc(N3CCCC3)n2)c(OC)c1OC | – | – | – | ? | – | –
CC(=O)NCCOc1ccc2oc3ccccc3c2c1 | · | · | – | · | 17µM | ·
COC(=O)c1ccc(COC(=O)c2ccccc2OC)cc1 | – | – | – | ? | 19µM | –
O=C(c1ccccc1)N1CCc2ccccc21 | – | – | – | – | – | –
COc1ccccc1/C=C1/SC(=S)N(CCC(=O)Nc2cccnc2)C1=O | – | – | · | – | – | –
CCN(CC)S(=O)(=O)c1ccc2c(c1)nc(SCC(=O)N1CCCCCC1)n2-c1ccc(OC)cc1 | – | – | – | 5.2µM | – | –
CCCC(C(=O)O)N1C(=O)/C(=C/c2cccn2C)SC1=S (configuration not stated) | – | – | – | – | – | –
